# Data from PubChem BioAssay (EPA / NIEHS).
# Records with an inconclusive call do not appear. Active and inactive are the calls of the source. The calls were made as follows: active = hit-call score of the fitted dose curve at least 0.9, where 1 is the maximum; inconclusive = response in the unintended direction; inactive = score below 0.9.
# Molecular target: human Vitamin D Receptor (VDR), VDR (gene 7421) (UniProt P11473)
# Assay: ATG_VDR_TRANS: Attagene TRANS-FACTORIAL HepG2 Assay for human Vitamin D Receptor (VDR) (AID 2283022)
# Protocol: ATG_TRANS is a cell-based, multiplexed-readout assay that uses HepG2, a human liver cell line, with measurements taken at 24 hours after chemical dosing in a 24-well plate.ATG_VDR_TRANS is one of 30 assay component(s) measured or calculated from the ATG_TRANS assay. It is designed to make measurements of mRNA induction, a form of inducible reporter, as detected with fluorescence intensity signals by Reverse transcription polymerase chain reaction (RT-PCR) and Capillary electrophoresis technology.Data from the assay component ATG_VDR_TRANS was analyzed into 1 assay endpoint. This assay endpoint, ATG_VDR_TRANS, was analyzed in the positive analysis fitting direction relative to DMSO as the negative control and baseline of activity. Using a type of inducible reporter, measures of mRNA for gain-of-signal activity can be used to understand the reporter gene at the transcription factor-level as they relate to the gene VDR. Furthermore, this assay endpoint can be referred to as a primary readout, because this assay has produced multiple assay endpoints where this one serves a reporter gene function. To generalize the intended target to other relatable targets, this assay endpoint is annotated to the nuclear receptor intended target family, where the subfamily is non-steroidal.
# Human liver HepG2 cells are transiently transfected with multiple reporter transcription units (MRTUs) in 6-well plates using FuGene 6 reagent (Roche; 3 ml FuGene/1 mg DNA). The MRTU constructs are regulated by a cis-regulating element (promoter). […] A major difference between the CIS and TRANS system is that in CIS activities of endogenous TFs are measured, whereas the TRANS assay evaluates changes in activities of exogenous, chimeric NR-Gal4 proteins. […] At the end of 24 hour incubation, total RNA was isolated using TriZol reagent (Invitrogen). The isolated RNA is then reverse-transcribed using oligo(dT) primer and Mo-MLV reverse transcriptase (Invitrogen) with DNAse I (Ambion) treatment for 30 min. The one-tenth of the produced cDNA was amplified by PCR using Taq DNA polymerase (Invitrogen) and two reporter sequence-specific primers. The PCR products were fluorescently labeled by primer extension with 6-arboxyfluorescein (6-FAM) 5'-labeled reporter sequence-specific primer (2 min at 95 C, 20 s at 68 C and 10 min at 72 C) and these products were digested with 5U of HpaI (New England Biolabs) for 2h at 37 C. The fragments were purified using Qiaquick PCR columns (Qiagen), analyzed on an ABI 3130xL genetic analyzer (Applied Biosystems) with peak positions identified by using a set of X-rhodamine (ROX)-labeled MapMarker1000 molecular weight standards (BioVentures). The raw capillary electrophoresis data was processed using Attagraph software (Attagene).
# Chain of human Vitamin D Receptor (VDR), VDR (gene 7421) (P11473 whole entry, looked up): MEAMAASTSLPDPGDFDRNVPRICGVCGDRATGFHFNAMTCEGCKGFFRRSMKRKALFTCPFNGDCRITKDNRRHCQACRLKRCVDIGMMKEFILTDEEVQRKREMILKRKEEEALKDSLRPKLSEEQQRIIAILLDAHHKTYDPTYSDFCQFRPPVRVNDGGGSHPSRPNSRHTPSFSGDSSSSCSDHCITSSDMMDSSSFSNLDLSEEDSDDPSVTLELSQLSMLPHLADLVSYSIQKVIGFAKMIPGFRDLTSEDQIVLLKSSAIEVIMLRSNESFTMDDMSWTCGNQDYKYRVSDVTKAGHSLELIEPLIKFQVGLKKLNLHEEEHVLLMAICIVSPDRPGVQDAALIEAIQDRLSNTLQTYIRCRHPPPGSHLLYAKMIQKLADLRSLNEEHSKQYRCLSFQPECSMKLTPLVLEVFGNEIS
SMILES,outcome,AC50
[Cl-].[Cl-].[Hg+2],inactive,–
Oc1ccc2ccc3cccc4ccc1c2c34,inactive,–
Clc1ccc(C(c2ccc(Cl)cc2)C(Cl)Cl)cc1,inactive,–
ClC1=C(Cl)[C@]2(Cl)[C@H]3[C@H]([C@@H]4C=C[C@H]3C4)[C@@]1(Cl)C2(Cl)Cl,inactive,–
Cc1cc(N=Nc2ccccc2C)ccc1N,inactive,–
Cc1ccc([N+](=O)[O-])cc1,inactive,–
Nc1ccc(Cc2ccc(N)cc2)cc1,inactive,–
c1ccc(N=Nc2ccccc2)cc1,inactive,–
O=C1CCCO1,inactive,–
CCOc1cccc(C2(N3CCN(c4ccccc4)CC3)CCC(C)CC2)c1 (stereo not given),inactive,–
C1=Cc2cccc3cccc1c23,inactive,–
CN(C)c1ccccc1,inactive,–
CCC[CH2][Sn]([Cl])([CH2]CCC)[CH2]CCC,–,1.92 µM (active)
CC(C)N(Cc1ccccc1)C(=O)C(C)(C)C,inactive,–
N#CC(Br)(Br)C(N)=O,inactive,–
O=C(N[C@H](c1ccccc1)[C@@H]1CN2CCC1CC2)c1c(Cl)ccc(C(F)(F)F)c1Cl,inactive,–
CCCCC(CC)COC(=O)c1ccc(C(=O)OCC(CC)CCCC)c(C(=O)OCC(CC)CCCC)c1 (stereo not given),inactive,–
Nc1ccc(Cl)cc1N,inactive,–
O=[N+]([O-])C(Br)(CO)CO,inactive,–
Brc1ccc(Oc2ccccc2)cc1,inactive,–

SMILES,outcome,AC50
Cc1ccc(N=C=O)cc1N=C=O,inactive,–
OCCCl,inactive,–
CC(C)(C)C(O)(CCc1ccc(Cl)cc1)Cn1cncn1 (stereo not given),inactive,–
CS(=O)(=O)NC(=O)c1cc(Oc2ccc(C(F)(F)F)cc2Cl)ccc1[N+](=O)[O-],inactive,–
c1ccc(NNc2ccccc2)cc1,inactive,–
O=Cc1ccco1,inactive,–
O=[N+]([O-])c1ccc(Oc2ccc(Cl)cc2Cl)cc1,inactive,–
CCOC(=O)[C@]1(c2ccccc2)Oc2ccccc2[C@@H]1N,inactive,–
Clc1ccccc1Cl,inactive,–
Clc1ccc(Cl)c(Cl)c1,inactive,–
CCNS(=O)(=O)C(F)(F)C(F)(F)C(F)(F)C(F)(F)C(F)(F)C(F)(F)C(F)(F)C(F)(F)F,inactive,–
CNC(=O)Oc1cccc2c1OC(C)(C)C2,inactive,–
CCCSC(=O)N(CCC)CCC,inactive,–
CC(C)(OOC(C)(C)c1ccccc1)c1ccccc1,inactive,–
Nc1ccc(N=Nc2ccccc2)cc1,inactive,–
Clc1ccc(C(c2ccc(Cl)cc2)C(Cl)(Cl)Cl)cc1,inactive,–
COC(=O)c1ccccc1N,inactive,–
Oc1ccccc1Cl,inactive,–
CO[C@@H]1[C@H](OC(=O)NC(=O)CCl)CC[C@]2(CO2)[C@H]1[C@@]1(C)O[C@@H]1CC=C(C)C,inactive,–
O=C(O)C1C2CCC(O2)C1C(=O)O (stereo not given),inactive,–
